The values below come from article PMC4336329 (PLoS ONE, 2015).

In all, about 310,000 compounds went through this assay and about 14,000 (4.5%) showed an effect of 50% or more. The effect is printed as a negative number. This excerpt belongs to a sample that is enriched for strong results.
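Also: peak tail current of the secondary pulse compared with the same well before compound.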

In this test the target is human ether-à-go-go-related gene (hERG) potassium channel (human, UniProt Q12809). Put plainly: primary screen, population patch clamp on CHO cells stably expressing hERG; higher = less effect of the substance.
human ether-à-go-go-related gene (hERG) potassium channel, sequence (Q12809 whole entry, looked up): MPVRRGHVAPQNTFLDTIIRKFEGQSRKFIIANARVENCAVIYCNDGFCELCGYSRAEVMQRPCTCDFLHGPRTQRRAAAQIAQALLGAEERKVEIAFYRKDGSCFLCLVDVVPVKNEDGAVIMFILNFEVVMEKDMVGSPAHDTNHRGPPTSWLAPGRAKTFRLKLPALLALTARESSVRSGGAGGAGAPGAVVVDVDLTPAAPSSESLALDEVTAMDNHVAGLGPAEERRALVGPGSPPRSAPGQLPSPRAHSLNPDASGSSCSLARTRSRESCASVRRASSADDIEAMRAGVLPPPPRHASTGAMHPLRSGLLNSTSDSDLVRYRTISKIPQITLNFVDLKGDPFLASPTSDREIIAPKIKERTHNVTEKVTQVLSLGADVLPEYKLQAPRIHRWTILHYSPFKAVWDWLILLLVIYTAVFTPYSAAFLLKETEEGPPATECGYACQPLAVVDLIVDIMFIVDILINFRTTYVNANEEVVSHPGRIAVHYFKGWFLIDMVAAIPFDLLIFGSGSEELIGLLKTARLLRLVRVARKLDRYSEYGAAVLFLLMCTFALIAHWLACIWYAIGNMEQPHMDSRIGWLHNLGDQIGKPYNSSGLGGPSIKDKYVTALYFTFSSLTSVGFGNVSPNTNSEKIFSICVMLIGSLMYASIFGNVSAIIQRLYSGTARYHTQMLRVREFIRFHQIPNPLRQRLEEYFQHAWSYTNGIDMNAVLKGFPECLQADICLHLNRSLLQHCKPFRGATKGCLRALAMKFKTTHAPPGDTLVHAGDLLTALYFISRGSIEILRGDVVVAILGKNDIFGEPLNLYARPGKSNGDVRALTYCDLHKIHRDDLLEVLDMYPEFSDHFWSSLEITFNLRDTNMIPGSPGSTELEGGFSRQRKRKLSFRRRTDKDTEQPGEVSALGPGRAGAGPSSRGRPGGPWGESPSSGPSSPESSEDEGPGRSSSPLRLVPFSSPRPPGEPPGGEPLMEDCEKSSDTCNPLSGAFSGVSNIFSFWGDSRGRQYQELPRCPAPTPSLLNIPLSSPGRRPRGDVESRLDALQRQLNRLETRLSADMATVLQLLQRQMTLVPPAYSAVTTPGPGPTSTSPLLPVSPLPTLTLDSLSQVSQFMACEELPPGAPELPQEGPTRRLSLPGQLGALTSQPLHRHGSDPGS
Consider `CN1CCN(CCCNC(=O)c2cc3c(-c4ccc(Cl)cc4)nn(C)c3s2)CC1`, for which the “hERG current change (%, negative = inhibition) at 10uM” value worked out at -40.1%.
In the case of `O=C(O)COc1ccc(Br)cc1/C=N\Nc1ccccn1` it was 15.2%; in that of `CCOc1ccccc1-n1c(SCC(=O)NC(C)(C)C)nnc1-c1ccoc1C`, 1.75%.
On to `O=C(/C=C/c1ccco1)Nc1sc2c(c1C(=O)O)CCC2`, for which the “hERG current change (%, negative = inhibition) at 10uM” value is listed as -2.95%.
For `COC(=O)c1ccc(Cn2c(CN3CCOCC3)nc3ccccc3c2=O)o1` the value was -5.56%; for `O=C(N/N=C/c1cc([N+](=O)[O-])ccc1O)C(O)(c1ccccc1)c1ccccc1`, 4.13%; for `Cc1ccc(S(=O)(=O)N2CCC(C(=O)NN3CCCCC3)CC2)cc1`, 4.16%.
Take `CCn1c(SCc2ccc([N+](=O)[O-])cc2)nnc1C(C)NC(=O)c1ccc(C)cc1` (centres unmarked): the “hERG current change (%, negative = inhibition) at 10uM” value was found to be -33.6%.
In the case of `O=C(CCC1CCCN(Cc2ccncc2)C1)NCc1ccc(F)c(F)c1` (centres unmarked) it was -13.6%.
For `COC(=O)c1ccc(NC(=O)N2CCC(O)(c3cccnc3)CC2)cc1` the value was 9.11%; for `C=CCN=C1CC(C)(C)CC(=O)/C1=C(\O)CCCN1C(=O)c2ccccc2C1=O`, -23.5%.
In the case of `COc1ccc(CCN(C)Cc2ccc(OC)c(OCc3ccccc3)c2)cc1OC` it was -81.6%; in that of `COc1ccc(Cl)cc1NC(=O)CN(C)C(=O)CCCNC(=O)c1ccc(Cl)cc1`, -55.4%.
In the case of `O=C(c1cc(-c2ccc(Cl)s2)nc2ccccc12)N1CCOCC1`, the “hERG current change (%, negative = inhibition) at 10uM” value was -17%.
For `CCOC(=O)C1CCN(C(=S)NC2CCCC2)CC1` the value was 0.997%.
In the case of `Cn1c(=O)c2ncn(CC(=O)Nc3nc(-c4ccc(Cl)cc4)cs3)c2n(C)c1=O` it was 12.1%; in that of `CSCCC(NS(=O)(=O)c1ccc(C)cc1)C(=O)N1CCN(C(C)=O)CC1` (centres unmarked), 3.56%; in that of `CCC(C)(C)NC(=O)C(c1ccccn1)N(C(=O)c1csnn1)c1ccccc1` (centres unmarked), 5.39%.
Take `CCN1CCN(c2ccc(S(=O)(=O)N3CCOCC3)cc2NC(=O)c2ccc(C(F)(F)F)cc2)CC1`: the “hERG current change (%, negative = inhibition) at 10uM” value was -44.2%.
For `C/C=C(\C)CN1CCC(n2nccc2NC(=O)CCCc2ccccc2)CC1` the value was -62.9%.
`CCCOc1ccc(C(=O)N2CCCc3ccccc32)cc1`: the “hERG current change (%, negative = inhibition) at 10uM” value is -26%.
In the case of `CCOc1ccccc1NC(=O)N1CCC(c2nc3ccccc3[nH]2)CC1` it was -23.6%; in that of `CCCCCCC1/C(=N\NC(=O)c2ccccc2)CCC1C(=O)OC` (centres unmarked), -43.8%.
For `CCCCCOC(=O)C1[C@H]2C(=O)N(Cc3cccs3)C[C@]23C=C[C@H]1O3` (some centres unmarked) the value was 1.95%.
For `Cc1sc(NC(=O)CN2CCN(c3ccccn3)CC2)c(C#N)c1C` the value was 2.51%; for `S=C1SCN(Cc2cccnc2)CN1Cc1cccnc1`, -20.9%; for `O=C(NCCN1CCN(C(=O)c2ccc([N+](=O)[O-])cc2)CC1)C(=O)NCc1ccccc1`, -78.9%.
In the case of `CCCN(CC(=O)Nc1ccc(Cl)cc1Cl)C(=O)/C=C/c1cccc([N+](=O)[O-])c1`, the “hERG current change (%, negative = inhibition) at 10uM” value is recorded as -15.6%.
In the case of `Cc1ccc(C(=O)c2c3ccc(C(F)(F)F)cc3nn2CCC(N)=O)cc1` it was -5.81%; in that of `COc1ccc(CN2C(=O)[C@H]3Cc4c([nH]c5ccccc45)C(C)(C)N3C2=O)cc1`, 7%; in that of `Cc1ccc(N2CCN(CC(O)COC3CCCCC3)CC2)cc1` (centres unmarked), -56.1%.
In the case of `O=c1[nH]c(N2CCN(c3ccccc3)CC2)nc2c1CCCC2` it was 2.28%; in that of `O=C(Nc1cccc(C(=O)O)c1)/C(=C\c1ccccc1Cl)NC(=O)c1ccco1`, 6.89%.
In the case of `O=C(CC1C(=O)NCCN1Cc1ccc(Cl)c(F)c1)NCCc1cccnc1` (centres unmarked), the “hERG current change (%, negative = inhibition) at 10uM” value was -12.7%.
For the compound `COc1ccc(-c2cc(C(F)(F)F)nc(SCC(=O)NCc3cccs3)n2)cc1OC`, the “hERG current change (%, negative = inhibition) at 10uM” value is recorded as -3.84%.
For `Cc1cccc(NC(=O)[C@@H](NC(=O)[C@@H]2Cc3ccccc3CN2)C(C)C)c1` the value was -62.4%; for `CN(C)C1=NC[C@H](Cc2ccccc2)N1CC1CCCCC1`, -14.6%.
For `Cn1c(SCC(=O)Nc2nccs2)nnc1C12CC3CC(CC(C3)C1)C2` the value was -6.22%.
In the case of `COc1cccc(C2C(C(=O)c3cc4ccccc4o3)=C(O)C(=O)N2CCN(C)C)c1OC` (centres unmarked), the “hERG current change (%, negative = inhibition) at 10uM” value is 0.215%.
For `CCOC(=O)c1ccc(NC(=O)Cn2cc3c(n2)CCC(C)C3)cc1` (centres unmarked) the value was -4.16%; for `COc1ccc(C2=CC(=O)C[C@H](c3ccc(Cl)cc3)C2)cn1`, -12.4%.
